Measurements published in PubChem BioAssay (NCI).
The panel holds about 79,000 compounds, 15% with a hit somewhere; the sample as a whole holds those more often. Activity calls are given as the source filed them. Cut-off read from the data, not from the text of the source: active = growth inhibition above about 70%; inactive = the rest.

What was measured:
[1] = NCI Yeast Anticancer Drug Screen. Data for the rad50 strain (AID 155);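 note: 0% = growth of vehicle-only cultures of the same strain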; conditions: S. cerevisiae rad50 strain growth inhibition, hits give high values
How it was run: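 Readout: growth inhibition relative to vehicle-treated cultures. Compound exposure was carried out in a genetically defined yeast strain deficient in DNA damage repair.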

[2] = NCI Yeast Anticancer Drug Screen. Data for the mec2-1 strain (AID 157); conditions: S. cerevisiae mec2-1 strain, hits give high values
How it was run: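 Mutant yeast (mec2-1) grown with compound; growth inhibition relative to vehicle control reported.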

[3] = NCI Yeast Anticancer Drug Screen. Data for the sgs1 mgt1 strain (AID 161);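 note: 0% = growth of cultures given vehicle only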; conditions: S. cerevisiae sgs1 mgt1 strain, hits give high values
How it was run: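 Compounds are added to genetically altered yeast, and growth is compared with cultures given vehicle alone to give percent inhibition.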

[4] = NCI Yeast Anticancer Drug Screen. Data for the cln2 rad14 strain (AID 165);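 note: 0% = growth equal to vehicle treated cultures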; conditions: S. cerevisiae cln2 rad14 strain, hits give high values
How it was run: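 Readout is yeast growth inhibition versus vehicle-treated controls, using a strain with cln2 and rad14 alterations exposed to compound.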

[5] = NCI Yeast Anticancer Drug Screen. Data for the bub3 strain (AID 167); conditions: S. cerevisiae bub3 mutant strain, hits give high values
How it was run: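 Readout: yeast growth inhibition, expressed relative to vehicle-only wells. The test organism is a mutant strain from a panel with lesions in DNA repair or checkpoint genes.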

[6] = NCI Yeast Anticancer Drug Screen. Data for the mlh1 rad18 strain (AID 175); conditions: S. cerevisiae mlh1 rad18 strain growth inhibition, hits give high values
How it was run: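 Genetically defined yeast (DNA repair-deficient) exposed to compounds; growth inhibition determined relative to vehicle.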

[7] = at 5.0 µM (retest, dose inferred, filed as 0.5)
[8] = at 50.0 µM (retest, dose inferred, filed as 5.0)

Measured: growth inhibition

CCC(=O)NC1=CCC(C(C)(C)C)CC1 (stereo not given)
inactive: [1]; [7] 2% | [1]; [8] -4% | [1]; at 50.0 µM 10.2% | [2]; [7] 1% | [2]; [8] 4% | [2]; at 50.0 µM -5.55% | [3]; [7] 1% | [3]; [8] 4% | [3]; at 50.0 µM -0.5% | [4]; [7] 4% | [4]; [8] -4% | [4]; at 50.0 µM 7.9% | [5]; [7] 9% | [5]; [8] 18% | [5]; at 50.0 µM 42.5% | [6]; [7] 0% | [6]; [8] -1% | [6]; at 50.0 µM -5.45%

CN1C(=O)C(Cl)(C(Cl)(Cl)S(=O)(=O)O)C(=O)c2ccccc21 (stereo not given)
inactive: [1]; [7] -3% | [1]; at 50.0 µM 42% | [2]; [7] 1% | [2]; at 50.0 µM 18.3% | [3]; [7] 1% | [3]; at 50.0 µM -8.1% | [4]; [7] 3% | [4]; at 50.0 µM 34.5% | [5]; [7] 0% | [5]; at 50.0 µM 4.2% | [6]; [7] -1% | [6]; at 50.0 µM 27.5%
active: [1]; [8] 95% | [2]; [8] 99% | [3]; [8] 98% | [4]; [8] 96% | [5]; [8] 97% | [6]; [8] 97%

Cn1c(CCC2(C)Cc3ccccc3C(=O)O2)cc2ccccc2c1=O (stereo not given)
inactive: [1]; [7] 3% | [1]; [8] 31% | [1]; at 50.0 µM 55.2% | [2]; [7] -6% | [2]; [8] 48% | [2]; at 50.0 µM 69.7% | [3]; [7] 0% | [4]; [7] -11% | [4]; [8] 27% | [4]; at 50.0 µM 28.4% | [5]; [7] -27% | [6]; [7] 2% | [6]; [8] 48% | [6]; at 50.0 µM 49%
active: [3]; [8] 79% | [3]; at 50.0 µM 73.9% | [5]; [8] 86% | [5]; at 50.0 µM 75.3%

CN1C(=O)CCCCCCCCCCSc2ccccc21
active: [1]; [8] 97% | [1]; at 50.0 µM 99% | [2]; [8] 99% | [2]; at 50.0 µM 99% | [3]; [8] 97% | [3]; at 50.0 µM 99.2% | [4]; [8] 99% | [4]; at 50.0 µM 96.7% | [5]; [8] 98% | [5]; at 50.0 µM 98.3% | [6]; [8] 98% | [6]; at 50.0 µM 98.8%
inactive: [1]; [7] 7% | [2]; [7] 8% | [3]; [7] 4% | [4]; [7] 7% | [5]; [7] 16% | [6]; [7] 6%

CC(=O)OC1CCCc2c1nc1ccccc1[n+]2[O-] (stereo not given)
inactive: [1]; [7] 10% | [1]; [8] -2% | [1]; at 50.0 µM 8.6% | [2]; [7] 10% | [2]; [8] 0% | [2]; at 50.0 µM 4.55% | [3]; [7] 6% | [3]; [8] 1% | [3]; at 50.0 µM 0.5% | [4]; [7] 3% | [4]; [8] -3% | [4]; at 50.0 µM 28.6% | [5]; [7] 15% | [5]; [8] 4% | [5]; at 50.0 µM -10.5% | [6]; [7] 11% | [6]; [8] -5% | [6]; at 50.0 µM 5.7%

CC(=O)/C=N/Nc1ccccc1
inactive: [1]; [7] 15% | [1]; [8] 20% | [1]; at 50.0 µM 42.1% | [2]; [7] 3% | [2]; [8] 7% | [2]; at 50.0 µM 3.5% | [3]; [7] -9% | [3]; [8] 11% | [3]; at 50.0 µM 33% | [4]; [7] 0% | [4]; [8] -8% | [4]; at 50.0 µM -9.5% | [5]; [7] -1% | [5]; [8] 3% | [5]; at 50.0 µM 7.2% | [6]; [7] 14% | [6]; [8] 32% | [6]; at 50.0 µM 58.6%

O=C(N/N=C/c1ccccc1O)c1ccccc1-n1cccc1
inactive: [1]; [7] 52% | [1]; [8] 64% | [1]; at 50.0 µM 53.6% | [2]; [7] 30% | [2]; [8] 53% | [2]; at 50.0 µM 36.6% | [3]; [7] 43% | [4]; [7] 32% | [4]; [8] 49% | [4]; at 50.0 µM 45% | [5]; [7] 41% | [5]; at 50.0 µM 62.7% | [6]; [7] 59% | [6]; at 50.0 µM 63.1%
active: [3]; [8] 81% | [3]; at 50.0 µM 80% | [5]; [8] 71% | [6]; [8] 74%

NC(CSC1(c2ccc(Cl)cc2)c2ccccc2-c2ccccc21)C(=O)O (stereo not given)
active: [5]; at 50.0 µM 91.2% | [6]; at 50.0 µM 74.8%
inactive: [1]; [7] 16% | [1]; [8] 68% | [1]; at 50.0 µM 68% | [2]; [7] 8% | [2]; [8] 51% | [2]; at 50.0 µM 61.9% | [3]; [7] -1% | [3]; [8] 22% | [3]; at 50.0 µM 35.1% | [4]; [7] -15% | [4]; [8] 59% | [4]; at 50.0 µM 43.8% | [5]; [7] 1% | [5]; [8] 44% | [6]; [7] -2% | [6]; [8] 55%

CC1=C(C)C(N2CCOCC2)CS(=O)(=O)O1 (stereo not given)
inactive: [1]; [7] 4% | [1]; [8] 0% | [1]; at 50.0 µM 6.15% | [2]; [7] 1% | [2]; [8] -3% | [2]; at 50.0 µM -14.4% | [3]; [7] 5% | [3]; [8] 0% | [3]; at 50.0 µM -2.3% | [4]; [7] 3% | [4]; [8] -1% | [4]; at 50.0 µM 16.4% | [5]; [7] -2% | [5]; [8] -1% | [5]; at 50.0 µM 1.35% | [6]; [7] 19% | [6]; [8] 17% | [6]; at 50.0 µM -3.95%

CC(=O)NNc1nc(C)c(C(=O)NNC(=O)C(=O)Nc2c(C)cccc2C(C)C)s1
inactive: [1]; [7] 3% | [1]; at 50.0 µM 43.1% | [2]; [7] 1% | [2]; at 50.0 µM 33% | [3]; [7] 6% | [3]; at 50.0 µM 47% | [4]; [7] 0% | [4]; [8] 49% | [4]; at 50.0 µM 9% | [5]; [7] 4% | [5]; at 50.0 µM 37.5% | [6]; [7] -4% | [6]; at 50.0 µM 44.1%
active: [1]; [8] 85% | [2]; [8] 88% | [3]; [8] 89% | [5]; [8] 87% | [6]; [8] 74%
